Compound activity: PubChem, National Center for Advancing Translational Sciences (NCATS)
Most compounds without a hit are left out; they make up all but 12% or so of the library.
Sfp inh = blocks B. subtilis Sfp PPTase activity; Biochemical Sfp PPTase activity, qHTS; Q9F4F7; 310,000 compounds, 3.5% hits; Potency, µM, for inactives: largest response in the series, negative = inhibition, most hits filed as inhibitors; AID 1490;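 also: the enzyme is Sfp with the accession as filed and its product quenches rhodamine fluorescence; 0% = enzyme reaction without inhibitor and -100% = no enzyme wells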
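Reaction rates are the 30-min fluorescence difference (ex 525, em 598 nm) in wells containing 15 nM Sfp, 5 uM rhodamine-CoA and 12.5 uM BHQ-2-YbbR at pH 7.6 with 10 mM MgCl2.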
G9a block = G9a (human) methyltransferase inhibition | Q96KQ7 | G9a H3K9 monomethylation, AlphaScreen, 2 h | Potency, µM (highest dose often 102 µM), without a hit: top-dose activity, negative = inhibition, most hits filed as inhibitors | 350,000 compounds, 8.8% hits | AID 504332; also: % is scaled to controls: 0 for no effect and ±100 for the full control effect; nearly all actives have a fitted effect of over 75% in size
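Using a bead-based AlphaScreen, monomethylated H3K9 product from 2 h room-temperature reactions (G9a 20 nM, peptide 500 nM, SAM 20 uM) was detected with 0.5 ug/mL rabbit anti-H3K9me1 antibody.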
HP1b binding inh = HP1-beta chromodomain-methylated histone interaction inhibition; P83916; AlphaScreen HP1-beta / biotin-H3K9me3 peptide binding; Potency, µM (doses to about 114 µM), without a hit: at the top dose activity change, negative = inhibition, hits mostly inhibitors; 390,000 compounds, 0.56% hits; also: nearly all actives have a fitted effect of over 70% in size
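HP1-beta protein (50 nM final) preincubated 30 min at room temperature with biotinylated H3(1-18)K9me3 peptide (50 nM) in PBS pH 7.4, 0.01% Tween-20, then compound added for 30 min. AlphaScreen streptavidin donor/nickel chelate acceptor beads (10 ug/mL final), 30 min dark, luminescence read.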
JMJD2A Tudor inh = blocks the human JMJD2A Tudor domain | O75164 | AlphaScreen JMJD2A-Tudor / H3K4me3 peptide binding | Potency, µM (top dose mostly 114 µM), without a hit: top-dose activity change, negative = inhibition, most hits filed as inhibitors | 390,000 compounds, 4.4% hits | AID 504339; also: % is scaled to controls: 0 for no effect and ±100 for the full control effect; nearly all actives have a fitted effect of over 50% in size
Target sequence (O75164 whole entry, looked up, the tested form may be a part): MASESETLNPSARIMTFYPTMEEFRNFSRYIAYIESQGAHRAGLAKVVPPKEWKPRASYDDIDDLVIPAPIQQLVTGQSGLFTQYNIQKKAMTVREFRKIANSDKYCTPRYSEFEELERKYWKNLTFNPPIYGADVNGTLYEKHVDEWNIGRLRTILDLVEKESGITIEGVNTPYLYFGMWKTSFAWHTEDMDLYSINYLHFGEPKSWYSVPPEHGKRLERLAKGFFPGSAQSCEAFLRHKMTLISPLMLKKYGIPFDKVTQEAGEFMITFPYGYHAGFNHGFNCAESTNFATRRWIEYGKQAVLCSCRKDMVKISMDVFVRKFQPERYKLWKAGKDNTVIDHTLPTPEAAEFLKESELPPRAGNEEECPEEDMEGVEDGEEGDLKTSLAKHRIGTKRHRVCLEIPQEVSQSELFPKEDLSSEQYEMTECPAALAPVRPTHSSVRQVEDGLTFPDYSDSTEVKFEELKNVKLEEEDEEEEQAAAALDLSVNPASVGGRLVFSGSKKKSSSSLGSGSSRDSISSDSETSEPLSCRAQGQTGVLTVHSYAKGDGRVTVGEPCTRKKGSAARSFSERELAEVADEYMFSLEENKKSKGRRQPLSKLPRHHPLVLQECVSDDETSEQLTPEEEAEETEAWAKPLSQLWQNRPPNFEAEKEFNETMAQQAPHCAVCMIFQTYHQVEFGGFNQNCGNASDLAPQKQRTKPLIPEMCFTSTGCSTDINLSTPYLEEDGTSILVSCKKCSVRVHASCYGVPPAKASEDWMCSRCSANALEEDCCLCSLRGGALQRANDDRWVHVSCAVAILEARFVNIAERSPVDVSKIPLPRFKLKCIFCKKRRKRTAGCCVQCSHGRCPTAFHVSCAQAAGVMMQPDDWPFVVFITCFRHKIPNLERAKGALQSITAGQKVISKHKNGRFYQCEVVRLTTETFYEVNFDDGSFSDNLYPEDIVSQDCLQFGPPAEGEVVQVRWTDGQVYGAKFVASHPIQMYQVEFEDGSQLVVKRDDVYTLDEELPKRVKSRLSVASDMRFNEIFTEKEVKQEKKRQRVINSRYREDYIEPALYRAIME
BAZ2B block = inhibitors of human BAZ2B bromodomain; Q9UIF8; AlphaScreen BAZ2B-H3K14Ac peptide displacement; Potency, µM (titrated, usually from 114 µM), for inactives: at the top dose activity change, negative = inhibition, actives largely listed as inhibitors; 360,000 compounds, 4.4% hits; AID 504333; also: % is scaled to controls: 0 for no effect and ±100 for the full control effect; nearly all actives have a fitted effect of over 60% in size
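Compounds, titrated to a top concentration of 110 uM, were incubated 30 min at room temperature with preformed BAZ2B/acetyl-K14 H3 peptide complex (50 nM each). Proximity signal was measured by AlphaScreen after 20 min with beads.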
L3MBTL1 inh = blocks human L3MBTL1; Q9Y468; AlphaScreen L3MBTL1–H3K9me1 peptide binding; Potency, µM (highest dose often 57.1 µM), for inactives: at the highest dose activity, negative = inhibition, most hits filed as inhibitors; 230,000 compounds, 0.66% hits; AID 485360; also: % is scaled to controls: 0 for no effect and ±100 for the full control effect; nearly all actives have a fitted effect of over 60% in size
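L3MBTL1 50 nM + b-AHA-H3(1-15)K9me1 75 nM, 30 min RT; compound added, 30 min RT; streptavidin donor/Ni-chelate acceptor beads 10 ug/mL each final, 30 min RT dark; AlphaScreen read.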
Starred values were filed as active, the others as inactive; [ ] = another dose, or the depositor's remark. Calls follow the shape of the dose curve; as a rule, active = well fitted curve in the direction sought with a large enough effect; inconclusive = small, poorly fitted or top-dose-only effect, or another doubt; inactive = no such curve, though single readings can be large; an effect the other way counts as inactive or inconclusive. Potency is read from the fitted curve at half-maximal effect.

CCOC(=O)c1ccc(S(=O)(=O)N2CCN(CCC#N)CC2)cc1 was read as Sfp inh 26.3%, G9a block inconclusive, HP1b binding inh 40.7%, JMJD2A Tudor inh 0.7%, BAZ2B block 6.1% and L3MBTL1 inh 9.9%.
`CSc1nc2c(c(=O)[nH]c(=O)n2C)n1C/C=C(\C)Cl` gave Sfp inh -21.3%, G9a block 39.8µM*, HP1b binding inh -10.8%, JMJD2A Tudor inh -7.7%, BAZ2B block -7.7% and L3MBTL1 inh -4.0%.
For O=C(Nc1ccc(Cl)c([N+](=O)[O-])c1)C(Sc1ccccc1)c1ccccc1 (stereo unspecified) the results were Sfp inh 7.0%, G9a block inconclusive, HP1b binding inh -19.0%, JMJD2A Tudor inh -31.0%, BAZ2B block -38.2% and L3MBTL1 inh -0.9%.
For COc1ccc(N=Cc2cc(Cc3ccccc3Cl)cc([N+](=O)[O-])c2O)cc1OC the results were Sfp inh 8.0%, G9a block 39.8µM*, HP1b binding inh -14.3%, JMJD2A Tudor inh inconclusive and BAZ2B block inconclusive.
`CC(=O)c1cccc(NC(=O)CN2C(=O)c3ccccc3Sc3ncccc32)c1` gave G9a block -21.7%[59 µM], HP1b binding inh 14.5%, JMJD2A Tudor inh -7.3% and BAZ2B block -17.3%.
`COc1ccc(C(C(=O)NC(C)(C)C)N(C(=O)CCC(=O)Nc2cc(C)on2)c2cccc(C)c2C)cc1` (stereo unspecified) gave Sfp inh 17.1%, G9a block -10.5%, HP1b binding inh 18.5%, JMJD2A Tudor inh -9.4% and BAZ2B block 9.2%.
`NCc1oc(-c2ccccc2)cc1C(=O)O` gave Sfp inh -20.8%, G9a block 50.1µM*, HP1b binding inh 6.9%, JMJD2A Tudor inh -20.4% and BAZ2B block -1.6%.
`Cc1sc2ncnc(N(C)CCc3ccccn3)c2c1C` gave Sfp inh inconclusive, G9a block -140.4%[59 µM], HP1b binding inh 17.8µM*, JMJD2A Tudor inh 1.41µM* and BAZ2B block 25.1µM*.
O=C(COC(=O)c1ccc2ccccc2n1)Nc1ncc(C(F)(F)F)cc1Cl was read as Sfp inh 3.8%, G9a block 44.7µM*, HP1b binding inh 30.0%, JMJD2A Tudor inh -10.4% and BAZ2B block -0.5%.
`C[C@@H](CC(=O)O)[C@@H](N)C(=O)O` gave Sfp inh -21.4% and G9a block 34.5%[59 µM].
`CC(C)c1ccc(-c2noc(SCC(=O)N(C)c3ccc(F)cc3)n2)cc1` gave G9a block 20.7%[59 µM], HP1b binding inh 96.9%, JMJD2A Tudor inh 33.8% and BAZ2B block 9.0%.
Cc1nn(-c2ccccc2)c(N2CCCC2)c1/C=N/NC(=S)Nc1ccc(F)cc1 was read as HP1b binding inh -8.0% and JMJD2A Tudor inh -20.3%.
For CCOC(=O)C(=N/O)/C(C)=N/NC(=O)C(=O)Nc1cc(Cl)ccc1Cl the results were Sfp inh 11.4%, G9a block 2.1%, HP1b binding inh 27.9%, JMJD2A Tudor inh inconclusive, BAZ2B block 17.8µM* and L3MBTL1 inh 25.1µM*.
Screening CCN(CC)CCN(C(=O)c1ccc2c(c1)CCCC2)c1nc2c(C)cccc2s1 returned Sfp inh -18.4%, G9a block 35.5µM*, HP1b binding inh 28.4%, JMJD2A Tudor inh inconclusive and BAZ2B block inconclusive.
For CC(=O)N1CCc2c(sc(NC(=O)C3CCCCC3)c2C(N)=O)C1 the results were Sfp inh 2.8%, G9a block inconclusive, HP1b binding inh 41.4%, JMJD2A Tudor inh -9.0%, BAZ2B block 5.3% and L3MBTL1 inh 12.8%.
For Cc1ccc(S(=O)(=O)N(CC(=O)N=Nc2c(O)[nH]c3ccccc23)c2ccc(C)c(C)c2)cc1 the results were Sfp inh 13.0%, G9a block 12.2%[59 µM], HP1b binding inh -13.2%, JMJD2A Tudor inh inconclusive, BAZ2B block -32.1% and L3MBTL1 inh -10.9%.
Screening Cc1ccn2c(=O)nc(SCC(=O)N3CCC(Cc4ccccc4)CC3)nc2c1 returned G9a block 0.6%[0.501 µM], HP1b binding inh 22.8%, JMJD2A Tudor inh -13.4%, BAZ2B block -25.8% and L3MBTL1 inh -26.9%.
COc1ccc(C(=O)Nc2nc3n(n2)C(c2ccccc2)C=C(c2ccccc2)N3)cc1 (stereo unspecified) was read as G9a block 25.1µM*, HP1b binding inh 38.9%, JMJD2A Tudor inh 79.4µM* and BAZ2B block 22.4µM*.
Screening COc1ccc(CN2CCCCC2c2cccnc2)c(OC)c1C (stereo unspecified) returned Sfp inh 5.4%, G9a block 79.4µM*, HP1b binding inh 14.3%, JMJD2A Tudor inh -32.5%, BAZ2B block inconclusive and L3MBTL1 inh -1.3%.
Screening Cc1ccccc1Cn1c(=O)n(-c2ccc(Cl)cc2)c(=O)c2c3c(sc21)CCCC3 returned G9a block 1.9%[59 µM], HP1b binding inh 26.5%, JMJD2A Tudor inh 0.7% and BAZ2B block 0.9%.
`Cc1cc(C)c(-c2cc([C@H](C)O/N=C\[C@@H](C)[C@H](OCc3ccccc3)C(C)C)on2)c(C)c1` gave Sfp inh -3.2%.
COc1cccc(NC(=O)c2oc3ccccc3c2NC(=O)c2ccc(F)c(F)c2)c1 was read as G9a block -13.1%[59 µM], HP1b binding inh 52.2%, JMJD2A Tudor inh 0.0% and BAZ2B block 6.4%.
Screening C/C(=N\Nc1nnc(C)c(=O)[nH]1)C(=O)O returned Sfp inh -15.4%, G9a block 45.1%[2.33 µM], HP1b binding inh 37.3%, JMJD2A Tudor inh inconclusive, BAZ2B block 12.6µM* and L3MBTL1 inh 11.8%.
CC1CC(C)(C)NC(=S)N1CCC(=O)N1CCc2ccccc21 (stereo unspecified) was read as Sfp inh 4.9%, G9a block 44.7µM*, HP1b binding inh 20.3%, JMJD2A Tudor inh -4.4%, BAZ2B block -11.8% and L3MBTL1 inh -8.4%.
CN(C)C(=O)c1ccc(-c2ccc3ncnc(N(C)Cc4ccco4)c3c2)cc1 was read as Sfp inh 4.6% and G9a block -2.0%[0.501 µM].
`CCOc1ccc(N=C(NN)c2ccc3ccccc3n2)cc1` gave Sfp inh 14.1µM*, G9a block 12.6µM*, HP1b binding inh -1.2%[57 µM], JMJD2A Tudor inh 50.1µM*, BAZ2B block 39.8µM* and L3MBTL1 inh -22.6%.
`Cc1ccc2cc(C(c3nnnn3CC3CCCO3)N3CCc4ccccc4C3)c(=O)[nH]c2c1` (stereo unspecified) gave Sfp inh 10µM*, G9a block inconclusive, HP1b binding inh 15.8%, JMJD2A Tudor inh -34.2%, BAZ2B block 1.9% and L3MBTL1 inh -0.6%[11.4 µM].
